Settings in all cases: mRNA level, 48 h; actives raise or lower the signal
Read-out in assay [1]: Glutamate-cysteine ligase catalytic (GCLC), GCLC (gene 2729)
Briefly: LTEA_HepaRG_GCLC: Life Technologies and Expression Analysis (LTEA) Assay for Glutamate-cysteine ligase catalytic (GCLC) using HepaRG (AID 2283498). The essentials:
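Expression by TaqMan qRT-PCR, normalized to three housekeeping genes (ACTB, GAPDH, POLR2A), with up- or down-regulation fitted against DMSO. HepaRG cells dosed in duplicate for 48 h with 8 half-log concentrations up to 100 uM, vehicle 0.5% DMSO.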

Read-out in assay [2]: growth arrest and DNA damage 45 (GADD45G), GADD45G (gene 10912)
Description: LTEA_HepaRG_GADD45G: Life Technologies and Expression Analysis (LTEA) Assay for growth arrest and DNA damage 45 (GADD45G) using HepaRG (AID 2283499). The gist of the method: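 Gain or loss of GADD45G mRNA, quantified by TaqMan qRT-PCR against three housekeeping genes, is fitted in both directions relative to 0.5% DMSO. Human HepaRG cultures receive test chemical for 48 h at up to 100 uM.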

Read-out in assay [3]: Glutamate-cysteine ligase regulatory (GCLM), GCLM (gene 2730)
Description: LTEA_HepaRG_GCLM: Life Technologies and Expression Analysis (LTEA) Assay for Glutamate-cysteine ligase regulatory (GCLM) using HepaRG (AID 2283500). The gist of the method: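 Endpoint is GCLM transcript level by qRT-PCR, normalized to three housekeeping genes, after 48 h chemical exposure of human HepaRG cells (0.5% DMSO vehicle, top 100 uM, half-log dilutions). Fitting was bidirectional relative to DMSO.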

Read-out in assay [4]: Glutathione S-transferase M3 (GSTM3), GSTM3 (gene 2947)
Description: LTEA_HepaRG_GSTM3: Life Technologies and Expression Analysis (LTEA) Assay for Glutathione S-transferase M3 (GSTM3) using HepaRG (AID 2283501). The essentials: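 HepaRG, plated 48 h, then serum-free induction medium; test chemical 48 h, duplicate; 100 uM top, half-log x8, 0.5% DMSO. Read-out: GSTM3 mRNA (TaqMan qRT-PCR, Fluidigm array). Bidirectional fit vs DMSO.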

Read-out in assay [5]: Heat shock 70 kDa protein 1 (HSPA1A), gene 3303
Briefly: LTEA_HepaRG_HSPA1A: Life Technologies and Expression Analysis (LTEA) Assay for Heat shock 70 kDa protein 1 (HSPA1A) using HepaRG (AID 2283502). The essentials:
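Cells were plated and cultured for 48 h, then switched to serum-free induction medium. Chemicals were added at eight half-log concentrations up to 100 uM for 48 h. RNA was then isolated and HSPA1A measured by qRT-PCR with bidirectional curve fitting against DMSO.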

Read-out in assay [6]: Hypoxia-inducible factor 1-alpha (Homo sapiens) (UniProt Q16665)
Briefly: LTEA_HepaRG_HIF1A: Life Technologies and Expression Analysis (LTEA) Assay for Hypoxia-inducible factor 1 (HIF1A) Trancription factor using HepaRG (AID 2283503). The gist of the method: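 HIF1A transcript level read by qRT-PCR (ACTB, GAPDH, POLR2A normalization) after 48 h chemical exposure of HepaRG cultures. Eight half-log concentrations, top 100 uM, 0.5% DMSO vehicle, duplicates; bidirectional curve fit against DMSO baseline.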

Read-out in assay [7]: 3-Hydroxy-3-Methylglutaryl-CoA Synthase 2 (HMGCS2), HMGCS2 (gene 3158)
Briefly: LTEA_HepaRG_HMGCS2: Life Technologies and Expression Analysis (LTEA) Assay for 3-Hydroxy-3-Methylglutaryl-CoA Synthase 2 (HMGCS2) using HepaRG (AID 2283504). The gist of the method:
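HepaRG, plated 48 h then switched to serum-free induction media; cmpd 8-pt, max 100 uM, 1/2-log, 0.5% DMSO, n=2, 48 h. HMGCS2 mRNA by Fluidigm TaqMan qRT-PCR, ACTB/GAPDH/POLR2A norm; bidirectional fit vs DMSO.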

Read-out in another assay: HGF (gene 3082)
Briefly: LTEA_HepaRG_HGF: Life Technologies and Expression Analysis (LTEA) Assay for Hepatocyte Growth Facto (HGF) using HepaRG (AID 2283505). The gist of the method:
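Read-out is HGF transcript level by qRT-PCR, normalized to three housekeeping genes, fitted bidirectionally against 0.5% DMSO vehicle. Human HepaRG cells received test chemicals for 48 h at up to 100 uM.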

Read-out in assay [8]: Insulin Like Growth Factor 1 (IGF1), IGF1 (gene 3479)
Briefly: LTEA_HepaRG_IGF1: Life Technologies and Expression Analysis (LTEA) Assay for Insulin Like Growth Factor 1 (IGF1) using HepaRG (AID 2283506). The essentials:
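Cells are thawed, plated and cultured 48 h, then exposed in duplicate to chemical (highest 100 uM, half-log steps, 0.5% DMSO) for another 48 h. Total RNA is analysed by Fluidigm qRT-PCR for IGF1 expression relative to vehicle.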

Read-out in assay [9]: Intercellular Adhesion Molecule 1 (ICAM1), ICAM1 (gene 3383)
Description: LTEA_HepaRG_ICAM1: Life Technologies and Expression Analysis (LTEA) Assay for Intercellular Adhesion Molecule 1 (ICAM1) using HepaRG (AID 2283507). The essentials:
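Readout is qRT-PCR mRNA level, normalized to three housekeeping genes and fitted bidirectionally against 0.5% DMSO vehicle. Human HepaRG cultures received compound for 48 h, top concentration 100 uM with half-log dilutions.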

Read-out in assay [10]: Interleukin 6 (IL6), IL6 (gene 3569)
Briefly: LTEA_HepaRG_IL6: Life Technologies and Expression Analysis (LTEA) Assay for Interleukin 6 (IL6) using HepaRG (AID 2283509). The gist of the method: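 Transcript levels, normalized to three housekeeping genes, were quantified by qRT-PCR after 48 h chemical treatment of HepaRG cells. Eight-point half-log series from 100 uM in 0.5% DMSO, duplicates. Fitted both directions against DMSO baseline.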

Read-out in assay [11]: Interleukin 6 Receptor (IL6R), IL6R (gene 3570)
Description: LTEA_HepaRG_IL6R: Life Technologies and Expression Analysis (LTEA) Assay for Interleukin 6 Receptor (IL6R) using HepaRG (AID 2283510).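 As to AC50: differentiated human HepaRG liver cells in serum-free induction medium.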 The essentials: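 Cells were thawed, plated and cultured 48 h, then medium was changed to serum-free induction medium. Chemicals were added in duplicate (100 uM top, half-log steps, 0.5% DMSO) for 48 h. Lysates were analyzed by qRT-PCR for IL6R expression.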

Read-out in assay [12]: Potassium channel subfamily K member 1 (KCNK1), KCNK1 (gene 3775)
Briefly: LTEA_HepaRG_KCNK1: Life Technologies and Expression Analysis (LTEA) Assay for Potassium channel subfamily K member 1 (KCNK1) using HepaRG (AID 2283511). The essentials:
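KCNK1 transcript measured by TaqMan qRT-PCR against three housekeeping genes, after HepaRG cells were treated 48 h with eight half-log concentrations (top 100 uM, 0.5% DMSO). Curves fitted bidirectionally relative to vehicle.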

Read-out in assay [13]: Keratin 19 (KRT19), KRT19 (gene 3880)
Briefly: LTEA_HepaRG_KRT19: Life Technologies and Expression Analysis (LTEA) Assay for Keratin 19 (KRT19) using HepaRG (AID 2283512). The gist of the method: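 KRT19 transcript levels, measured by Fluidigm qRT-PCR against three housekeeping genes, are fitted for gain or loss of signal relative to DMSO. Human HepaRG cells receive test chemicals (top 100 uM, half-log steps, 0.5% DMSO) for 48 hours.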

Read-out in assay [14]: JUN Transcription Factor, JUN (gene 3725)
Briefly: LTEA_HepaRG_JUN: Life Technologies and Expression Analysis (LTEA) Assay for JUN Transcription Factor using HepaRG (AID 2283513). The gist of the method: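 Read-out is JUN transcript level by TaqMan qRT-PCR, normalized to ACTB, GAPDH and POLR2A, after 48 h chemical treatment of HepaRG cells. Concentration-response spanned eight half-log points up to 100 uM in 0.5% DMSO.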

Read-out in assay [15]: Lipase C (LIPC), LIPC (gene 3990)
Briefly: LTEA_HepaRG_LIPC: Life Technologies and Expression Analysis (LTEA) Assay for Lipase C (LIPC) using HepaRG (AID 2283514). The gist of the method: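 LIPC expression was quantified by qRT-PCR against three housekeeping genes (ACTB, GAPDH, POLR2A). Differentiated human HepaRG cells received eight half-log doses (top 100 uM, 0.5% DMSO) in duplicate for 48 h; fitting bidirectional relative to DMSO.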

Read-out in assay [16]: Lipoprotein lipase (LPL), LPL (gene 4023)
Briefly: LTEA_HepaRG_LPL: Life Technologies and Expression Analysis (LTEA) Assay for Lipoprotein lipase (LPL) using HepaRG (AID 2283515). The essentials: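 LPL transcript levels quantified by TaqMan qRT-PCR against three housekeeping genes after 48 h chemical treatment of HepaRG cells. Eight-point half-log series from 100 uM in 0.5% DMSO, tested in duplicate; bidirectional fitting versus vehicle.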

Read-out in assay [17]: matrix metalloproteinase-10 (MMP10), MMP10 (gene 4319)
Description: LTEA_HepaRG_MMP10: Life Technologies and Expression Analysis (LTEA) Assay for matrix metalloproteinase-10 (MMP10) using HepaRG (AID 2283517). The gist of the method: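 Expression measured by TaqMan qRT-PCR with ACTB/GAPDH/POLR2A normalisation after 48 h chemical exposure of HepaRG cells. Eight half-log concentrations, top 100 uM, 0.5% DMSO vehicle, duplicates; gain or loss fitted against vehicle.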

Activity calls are given as the source filed them. The calls were made as follows: active = hit-call score of the fitted dose curve at least 0.9, where 1 is the maximum; inactive = score below 0.9.

Hypoxia-inducible factor 1-alpha (Homo sapiens), sequence (Q16665 whole entry, looked up): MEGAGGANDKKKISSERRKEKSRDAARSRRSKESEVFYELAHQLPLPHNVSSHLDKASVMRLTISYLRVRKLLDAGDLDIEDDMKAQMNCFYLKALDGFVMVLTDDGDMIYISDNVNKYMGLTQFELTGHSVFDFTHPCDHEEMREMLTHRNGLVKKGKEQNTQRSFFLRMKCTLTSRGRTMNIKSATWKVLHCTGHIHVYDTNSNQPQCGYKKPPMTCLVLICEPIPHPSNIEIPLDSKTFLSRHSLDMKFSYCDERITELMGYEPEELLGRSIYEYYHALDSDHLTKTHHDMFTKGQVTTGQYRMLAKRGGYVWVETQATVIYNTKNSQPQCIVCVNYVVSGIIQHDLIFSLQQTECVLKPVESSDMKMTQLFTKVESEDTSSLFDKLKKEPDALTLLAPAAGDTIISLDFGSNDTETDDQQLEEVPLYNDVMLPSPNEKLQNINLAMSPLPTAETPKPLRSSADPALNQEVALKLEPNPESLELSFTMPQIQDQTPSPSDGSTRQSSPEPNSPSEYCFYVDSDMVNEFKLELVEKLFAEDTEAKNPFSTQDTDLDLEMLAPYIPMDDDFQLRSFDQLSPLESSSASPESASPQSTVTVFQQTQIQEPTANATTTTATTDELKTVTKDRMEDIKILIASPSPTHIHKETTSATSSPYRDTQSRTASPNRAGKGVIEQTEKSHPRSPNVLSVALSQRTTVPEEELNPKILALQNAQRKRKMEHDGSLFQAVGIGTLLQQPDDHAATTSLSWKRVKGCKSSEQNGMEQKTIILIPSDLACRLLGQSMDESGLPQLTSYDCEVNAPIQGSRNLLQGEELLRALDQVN

As for `COP(=S)(OC)Oc1nc(Cl)c(Cl)cc1Cl`, the compound was called inactive in assay [1], in [2], in [3], in assay [4], in assay [5] and in assay [6]. The result (in [7]; with HGF (gene 3082); in [8]; in [9]; in [10]; in assay [11]) was inactive. Besides, the result in assay [12], in [13], in assay [14], in [15], in assay [16] and in assay [17] was inactive.
The AC50 is the midpoint of the concentration-response curve, whichever way the signal moves. `O=C(Nc1ccccc1)Nc1ccnc(Cl)c1`: the AC50 in [1] was 83 µM (active); in [3] it was 84.8 µM (active); in [4], 80.4 µM (active); in [5], 84.2 µM (active); in assay [7] it was 28.6 µM (active); with HGF (gene 3082), 78 µM (active). The concentration at half-maximal activity (AC50) in [8] was 28.3 µM (active); in assay [10], 93.9 µM (active); in assay [11] it was 76.2 µM (active); in [13], 28.1 µM (active); in assay [15], 24 µM (active); in [16] it was 81.8 µM (active). Besides, the outcome in assay [2], in [6], in assay [9], in assay [12], in [14] and in assay [17] was inactive.
Turning to `O=C(O)COc1nc(Cl)c(Cl)cc1Cl`, the outcome in assay [1], in assay [2], in assay [3], in assay [4], in assay [5] and in [6] was inactive. The outcome (in assay [7]; in the assay with HGF (gene 3082); in assay [8]; in [9]; in assay [10]; in [11]) was inactive. Also, the call in assay [12], in [13], in assay [14], in assay [15], in [16] and in assay [17] was inactive.
Take `CC(C)C1(C)N=C(c2nc3ccccc3cc2C(=O)O)NC1=O` (stereo not drawn): the result in assay [1], in [2], in [3], in [4], in [5] and in assay [6] was inactive. Besides, the outcome (in assay [7]; with HGF (gene 3082); in assay [8]; in [9]; in assay [10]; in [11]) was inactive. Moreover, the compound was called inactive in [12], in assay [13], in [14], in [15], in [16] and in assay [17].
In the case of `COc1nc(NC(C)C)nc(NC(C)C)n1`, the result in [1], in assay [2], in assay [3], in assay [4], in [5] and in assay [6] was inactive. Further, the call (in [7]; with HGF (gene 3082); in assay [9]; in [10]; in assay [11]; in [12]) was inactive. In addition, the compound was classed as inactive in assay [14], in [15], in [16] and in assay [17]. Moreover, the AC50 in assay [8] was 66.2 µM (active); in [13], 39.4 µM (active).
Regarding `CCNc1nc(Cl)nc(NC(C)C)n1`, the call in assay [1], in assay [2], in [3], in assay [4], in assay [5] and in assay [6] was inactive. In addition, the compound was called inactive (in assay [7]; in the assay with HGF (gene 3082); in [9]; in assay [10]; in [11]; in [12]). Moreover, the compound was called inactive in [14], in [15], in [16] and in [17]. In addition, the AC50 was 50 µM (active) in assay [8] and 26.1 µM (active) in assay [13].

Values taken from PubChem BioAssay (EPA / NIEHS).
